Data taken from PMC7862700, “An all-to-all approach to the identification of sequence-specific readers for epigenetic DNA modifications on cytosine”.

Legend:
Experiment in all cases: DAPPL (digital affinity profiling via proximity ligation, sequencing); 10 mM Tris-HCl pH 7.5, 50 mM NaCl, 1 mM DTT, 4% glycerol, room temperature, 30 min; GST-TFs on glutathione beads, 16-mer random dsDNA library, 0.1% formaldehyde crosslink after washing; high values mean tight binding
Settings in all cases: protein: recombinant; tags: N-terminal GST; dsDNA, one strand shown
FLI1 = molecular target: T1, FLI1 (Homo sapiens, UniProt Q01543 1-452)
T1 sequence: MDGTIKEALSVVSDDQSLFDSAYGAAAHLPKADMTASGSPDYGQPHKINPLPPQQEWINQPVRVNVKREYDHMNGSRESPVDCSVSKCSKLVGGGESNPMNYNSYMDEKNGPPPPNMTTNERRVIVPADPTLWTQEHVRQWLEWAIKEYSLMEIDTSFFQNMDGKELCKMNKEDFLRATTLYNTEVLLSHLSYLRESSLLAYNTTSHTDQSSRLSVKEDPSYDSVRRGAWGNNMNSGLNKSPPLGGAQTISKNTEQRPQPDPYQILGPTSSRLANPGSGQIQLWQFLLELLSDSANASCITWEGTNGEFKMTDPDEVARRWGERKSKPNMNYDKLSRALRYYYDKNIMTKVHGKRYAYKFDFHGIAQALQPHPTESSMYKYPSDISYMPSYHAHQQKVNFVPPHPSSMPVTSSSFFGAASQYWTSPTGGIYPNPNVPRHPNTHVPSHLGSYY
Procedure, shortened: (§1)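 Binding signal is each hexamer's read frequency for a factor divided by its frequency in the tag-only sample. The factors were GST-fused human transcription factors from yeast, captured on glutathione beads, DNA-barcoded and pooled with that sample. Pools were incubated with 200 nmole of a random double-stranded 16-mer DNA library in Tris/NaCl/DTT/glycerol buffer at room temperature for 30 min, then washed, crosslinked with 0.1% formaldehyde, proximity-ligated with BsaI/T4 ligase (1 h, 37 °C), PCR-amplified and sequenced on an Illumina NextSeq500.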

ELK1 = molecular target: T2, ELK1 (Homo sapiens, UniProt P19419 1-428)
T2 sequence: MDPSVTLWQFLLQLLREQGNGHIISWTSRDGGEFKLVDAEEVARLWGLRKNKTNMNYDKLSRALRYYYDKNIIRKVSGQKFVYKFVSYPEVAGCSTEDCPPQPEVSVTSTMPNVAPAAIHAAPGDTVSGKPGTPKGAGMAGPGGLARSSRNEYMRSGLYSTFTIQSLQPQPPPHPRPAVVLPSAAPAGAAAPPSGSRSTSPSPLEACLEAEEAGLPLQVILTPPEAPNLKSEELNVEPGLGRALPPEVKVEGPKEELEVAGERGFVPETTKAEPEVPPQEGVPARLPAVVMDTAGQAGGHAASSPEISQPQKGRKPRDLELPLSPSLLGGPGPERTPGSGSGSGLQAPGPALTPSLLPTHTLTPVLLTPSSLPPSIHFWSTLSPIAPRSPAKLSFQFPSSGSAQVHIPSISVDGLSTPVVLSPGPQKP
Procedure, shortened: as §1

GABPA = molecular target: T3, GABPA (Homo sapiens, UniProt Q06546 1-454)
T3 sequence: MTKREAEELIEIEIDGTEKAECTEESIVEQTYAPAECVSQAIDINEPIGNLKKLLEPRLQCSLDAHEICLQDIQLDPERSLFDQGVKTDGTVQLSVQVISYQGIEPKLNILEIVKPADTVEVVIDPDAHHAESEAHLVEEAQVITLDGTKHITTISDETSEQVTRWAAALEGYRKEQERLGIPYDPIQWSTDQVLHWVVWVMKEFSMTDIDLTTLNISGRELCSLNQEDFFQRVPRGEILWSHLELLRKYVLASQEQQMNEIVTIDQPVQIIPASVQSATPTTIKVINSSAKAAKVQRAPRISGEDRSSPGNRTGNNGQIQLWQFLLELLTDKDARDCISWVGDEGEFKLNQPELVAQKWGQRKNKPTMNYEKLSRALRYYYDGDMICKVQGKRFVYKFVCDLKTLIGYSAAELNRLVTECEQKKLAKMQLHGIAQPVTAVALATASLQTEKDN
Procedure, shortened: as §1

ERG = molecular target: T4, ERG (Homo sapiens, UniProt P11308 1-479)
T4 sequence: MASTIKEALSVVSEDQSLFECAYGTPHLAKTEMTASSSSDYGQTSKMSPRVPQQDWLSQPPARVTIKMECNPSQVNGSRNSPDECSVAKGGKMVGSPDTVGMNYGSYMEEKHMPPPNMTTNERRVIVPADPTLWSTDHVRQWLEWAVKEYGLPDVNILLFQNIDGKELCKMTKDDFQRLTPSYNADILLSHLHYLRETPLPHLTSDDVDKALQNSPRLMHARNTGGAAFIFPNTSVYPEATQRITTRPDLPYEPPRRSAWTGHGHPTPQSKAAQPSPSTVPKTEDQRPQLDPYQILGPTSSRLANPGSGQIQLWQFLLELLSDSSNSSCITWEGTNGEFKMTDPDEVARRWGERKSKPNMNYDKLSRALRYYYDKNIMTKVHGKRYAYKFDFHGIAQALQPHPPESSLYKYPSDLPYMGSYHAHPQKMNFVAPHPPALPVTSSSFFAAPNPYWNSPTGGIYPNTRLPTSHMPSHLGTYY
Procedure, shortened: as §1

ELF1 = ELF1 (Homo sapiens, UniProt P32519 1-619)
Chain of ELF1 (P32519 whole entry): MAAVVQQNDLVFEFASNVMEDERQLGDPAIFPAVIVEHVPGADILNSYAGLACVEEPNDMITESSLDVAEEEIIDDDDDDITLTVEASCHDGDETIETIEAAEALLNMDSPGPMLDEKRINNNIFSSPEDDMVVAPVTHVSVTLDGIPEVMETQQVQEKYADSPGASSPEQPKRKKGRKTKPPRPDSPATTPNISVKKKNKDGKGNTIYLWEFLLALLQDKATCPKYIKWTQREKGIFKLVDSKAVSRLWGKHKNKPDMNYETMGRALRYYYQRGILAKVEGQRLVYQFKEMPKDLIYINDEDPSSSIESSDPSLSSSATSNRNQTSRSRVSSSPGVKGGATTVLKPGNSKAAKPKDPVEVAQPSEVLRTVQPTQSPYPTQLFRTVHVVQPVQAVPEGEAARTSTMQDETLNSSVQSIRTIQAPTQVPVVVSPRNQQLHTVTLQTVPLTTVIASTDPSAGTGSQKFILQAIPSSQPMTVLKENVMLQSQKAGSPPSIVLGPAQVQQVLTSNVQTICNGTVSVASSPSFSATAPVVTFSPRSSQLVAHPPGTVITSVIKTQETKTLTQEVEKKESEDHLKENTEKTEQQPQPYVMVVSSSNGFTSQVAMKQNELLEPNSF
Procedure, shortened: as §1

EHF = molecular target: T5, EHF (Homo sapiens, UniProt Q9NZC4 1-300)
T5 sequence: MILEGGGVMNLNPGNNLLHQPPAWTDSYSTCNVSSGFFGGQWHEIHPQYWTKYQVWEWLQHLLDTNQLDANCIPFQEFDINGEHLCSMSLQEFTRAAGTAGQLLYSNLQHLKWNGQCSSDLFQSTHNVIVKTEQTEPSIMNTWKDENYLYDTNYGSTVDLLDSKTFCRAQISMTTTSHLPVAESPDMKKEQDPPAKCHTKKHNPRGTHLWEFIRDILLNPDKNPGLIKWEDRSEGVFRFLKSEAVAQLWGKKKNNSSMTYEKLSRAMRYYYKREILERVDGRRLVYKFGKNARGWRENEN
Procedure, shortened: as §1

SPI1 = SPI1 (Homo sapiens, UniProt P17947 1-270)
Procedure, shortened: as §1

SPIB = SPIB (Homo sapiens, UniProt Q01892 1-262)
Chain of SPIB (Q01892 whole entry): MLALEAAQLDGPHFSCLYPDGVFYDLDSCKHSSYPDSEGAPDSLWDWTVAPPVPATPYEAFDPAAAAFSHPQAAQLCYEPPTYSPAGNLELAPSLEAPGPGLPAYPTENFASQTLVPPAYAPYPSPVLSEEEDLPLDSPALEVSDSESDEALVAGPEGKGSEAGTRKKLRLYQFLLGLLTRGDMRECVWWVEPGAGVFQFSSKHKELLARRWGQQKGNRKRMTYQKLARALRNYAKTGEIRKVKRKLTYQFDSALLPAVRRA
Procedure, shortened: as §1

FEV = molecular target: T6, FEV (Homo sapiens, UniProt Q99581 1-238)
T6 sequence: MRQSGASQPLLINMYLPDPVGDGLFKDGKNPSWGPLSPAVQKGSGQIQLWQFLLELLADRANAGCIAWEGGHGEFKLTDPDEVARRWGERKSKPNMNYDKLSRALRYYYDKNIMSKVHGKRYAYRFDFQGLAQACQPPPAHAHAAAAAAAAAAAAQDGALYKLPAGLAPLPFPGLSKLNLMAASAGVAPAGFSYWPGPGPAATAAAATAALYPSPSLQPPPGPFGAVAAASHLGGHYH
Procedure, shortened: as §1

ETV5 = ETV5 (Homo sapiens, UniProt P41161 1-510)
Chain of ETV5 (P41161 whole entry): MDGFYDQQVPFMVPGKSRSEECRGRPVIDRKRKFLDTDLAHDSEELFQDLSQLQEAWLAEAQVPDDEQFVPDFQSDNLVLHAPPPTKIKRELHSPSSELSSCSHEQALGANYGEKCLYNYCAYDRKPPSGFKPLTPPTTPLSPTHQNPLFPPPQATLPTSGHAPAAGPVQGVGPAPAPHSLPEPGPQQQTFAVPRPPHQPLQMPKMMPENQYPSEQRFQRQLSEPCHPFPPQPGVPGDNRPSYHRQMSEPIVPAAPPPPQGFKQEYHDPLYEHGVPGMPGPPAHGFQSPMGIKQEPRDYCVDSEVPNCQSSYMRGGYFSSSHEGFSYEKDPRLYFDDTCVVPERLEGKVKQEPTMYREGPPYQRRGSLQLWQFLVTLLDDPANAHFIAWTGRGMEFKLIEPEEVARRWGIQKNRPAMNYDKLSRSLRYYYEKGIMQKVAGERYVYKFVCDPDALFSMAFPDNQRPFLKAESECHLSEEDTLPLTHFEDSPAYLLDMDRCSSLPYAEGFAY
Procedure, shortened: as §1

Q: For ACGACC, which binding signal (FLI1) is on record?
A: 1.18 fold enrichment (6-mer frequency, TF over GST control)

Q: And the binding signal (ELK1)?
A: 1.21 fold enrichment (6-mer frequency, TF over GST control)

Q: And the binding signal (GABPA)?
A: 1.11 fold enrichment (6-mer frequency, TF over GST control)

Q: What about the binding signal (ERG) of the same sequence?
A: 1.1 fold enrichment (6-mer frequency, TF over GST control)

Q: And the binding signal (ELF1)?
A: 1.21 fold enrichment (6-mer frequency, TF over GST control)

Q: What about the binding signal (EHF) of the same sequence?
A: 1.1 fold enrichment (6-mer frequency, TF over GST control)

Q: What about the binding signal (SPI1) of the same sequence?
A: 1.03 fold enrichment (6-mer frequency, TF over GST control)

Q: What about the binding signal (SPIB) of the same sequence?
A: 1.07 fold enrichment (6-mer frequency, TF over GST control)

Q: And the binding signal (FEV)?
A: 1.22 fold enrichment (6-mer frequency, TF over GST control)

Q: And the binding signal (ETV5)?
A: 1.17 fold enrichment (6-mer frequency, TF over GST control)
